USP7 inh: inhibitors of human USP7 deubiquitinase; purified USP7, Ub-rhodamine cleavage fluorescence; inhibition, % at 20 µM; hit rate 0.3% among 47,000
USP10 block: inhibitors of human USP10 deubiquitinase. inhibition, % at 20 µM. hit rate 1.1% among 47,000. purified USP10, Ub-rhodamine fluorescence, 60 min. Ubiquitin carboxyl-terminal hydrolase 10 (Homo sapiens), Q14694
Target sequence (Q14694 whole entry, looked up): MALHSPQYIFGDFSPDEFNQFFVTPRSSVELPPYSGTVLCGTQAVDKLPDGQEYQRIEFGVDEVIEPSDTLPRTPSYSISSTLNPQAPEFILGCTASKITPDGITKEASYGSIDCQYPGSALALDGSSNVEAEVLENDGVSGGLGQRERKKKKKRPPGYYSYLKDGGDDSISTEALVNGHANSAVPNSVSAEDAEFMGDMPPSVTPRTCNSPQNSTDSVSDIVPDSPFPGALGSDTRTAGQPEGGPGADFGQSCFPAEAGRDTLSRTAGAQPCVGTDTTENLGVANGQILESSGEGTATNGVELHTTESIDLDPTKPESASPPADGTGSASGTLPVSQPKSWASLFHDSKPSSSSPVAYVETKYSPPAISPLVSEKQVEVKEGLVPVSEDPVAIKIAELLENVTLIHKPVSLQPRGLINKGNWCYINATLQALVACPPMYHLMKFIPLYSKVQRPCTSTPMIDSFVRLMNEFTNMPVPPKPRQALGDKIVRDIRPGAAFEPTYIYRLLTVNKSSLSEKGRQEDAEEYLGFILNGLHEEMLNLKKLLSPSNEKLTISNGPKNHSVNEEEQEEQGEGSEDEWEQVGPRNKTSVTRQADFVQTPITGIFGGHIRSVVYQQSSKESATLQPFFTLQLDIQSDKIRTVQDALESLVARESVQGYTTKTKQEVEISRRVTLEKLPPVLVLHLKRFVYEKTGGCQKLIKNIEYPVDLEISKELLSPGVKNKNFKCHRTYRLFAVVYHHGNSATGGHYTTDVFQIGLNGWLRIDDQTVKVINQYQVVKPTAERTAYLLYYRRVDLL
OTUD3 block: inhibitors of human OTUD3 deubiquitinase; hit rate 0.7% among 47,000; inhibition, % at 25 µM; AID 1645858, 2021; purified OTUD3, Ub-rhodamine fluorescence, 2 h; OTU domain-containing protein 3 (Homo sapiens), Q5T2D3
UCHL1 block: inhibitors of human UCHL1 deubiquitinase; Ubiquitin carboxyl-terminal hydrolase isozyme L1 (Homo sapiens), P09936; purified UCHL1, Ub-rhodamine cleavage fluorescence; inhibition, % at 20 µM; hit rate 0.2% among 47,000; AID 1645859, 2021
A number is an active result; - = inactive. Rows were chosen to be rich in hits. Some 1.8% of all compounds tested hit in one or more screens of this group. Cut-off read from the data, not from the text of the source: active = inhibition above about 30%; inactive = the rest.

SMILES	USP7 inh	USP10 block	OTUD3 block	UCHL1 block
Cc1cc(C)c2c(-n3cccc3)nn(CC(=O)N3CCN(Cc4ccccc4)CC3)c2n1	-	-	-	-
COc1cccc(CN2CCC3(CC2)OC(C(=O)Nc2ccccc2)Cn2ccnc23)c1 (stereo not given)	-	-	-	-
O=C(O)CNC(=O)N1CCC2(CC1)C(=O)N(Cc1ccccc1)c1ccccc12	-	-	-	-
COc1ccc(NC(=O)Cn2c(C)cc(=O)n3nc(-c4cccc(C)c4)nc23)cc1	-	47	-	-
O=S(c1ccc2ccccc2c1)c1cnns1 (stereo not given)	-	-	34	-
O=c1[nH]c(C2CCN(S(=O)(=O)c3ccc(S(=O)(=O)NC4CC4)cc3)CC2)nc2c1nnn2Cc1c(Cl)cccc1Cl	-	31	-	-
Cc1ccc(C2CC(=O)Nc3c2c(C)nn3-c2ccc3nnc(C)n3n2)cc1 (stereo not given)	-	-	-	-
O=C(C1CCCN(c2cnc3nccnc3c2)C1)N1CCN(C2CCCCC2)CC1 (stereo not given)	-	-	-	-
CC(C)OC(=O)c1cc2c(ccn2-c2ccc(F)cc2)n1CC(=O)N(C)C1CCCCC1	-	-	-	-
Cc1c(-c2nnc(C3CC3)o2)c(S(=O)(=O)N2CCN(C(C)C)CC2)c(C)n1C	-	-	-	-
O=c1[nH]c(C2CCN(S(=O)(=O)c3ccc(S(=O)(=O)NC4CCCCC4)cc3)CC2)nc2c1nnn2Cc1ccc(F)cc1	-	36	-	-
Cc1nc(C)n(CC(=O)N2CC[C@H]3NC(=O)COc4ccccc4CCCC[C@@H]3C2)n1	-	-	-	-
O=c1[nH]c(C2CCN(S(=O)(=O)c3ccc(S(=O)(=O)NC4CCCCC4)cc3)CC2)nc2c1nnn2Cc1c(F)cccc1Cl	-	45	-	-
Cc1cc(OCC(=O)Nc2ccc3c(c2)NC(=O)CO3)ccc1Cl	-	45	-	-
O=c1[nH]c(C2CCN(S(=O)(=O)c3ccc(S(=O)(=O)NC4CC4)cc3)CC2)nc2c1nnn2Cc1ccccc1	-	-	-	-
Cn1nccc1C(=O)N1CCCCC1c1ncc(Cc2ccc(Cl)cc2)o1 (stereo not given)	-	-	35	-
Cc1cc(C)nc(SCCn2c(N3CCC(Cc4ccccc4)CC3)nc3c2c(=O)n(C)c(=O)n3C)n1	-	-	-	-
CCc1cnc(N2CCC3(CC2)OC(C(=O)N2CCOCC2)Cn2ccnc23)nc1 (stereo not given)	-	-	-	-
Cc1nnc(-c2ccc3ccn(CC(=O)N4CCN(c5ccccn5)CC4)c3c2)o1	-	-	-	-
CC(C)CCCCCCCCCCC(=O)N(C)[C@H](CO)C(=O)N[C@H](C)C(=O)NCC(=O)N(C)C1C(=O)N[C@@H](C)C(=O)NC(C(=O)O)Cc2ccc(O)c(c2)-c2cc1ccc2O (stereo not given in full)	-	60	-	-
COc1ccc(-c2cc(-c3ccc(F)cc3)[nH]c(=O)c2C#N)cc1	-	40	-	-
O=C(Nc1ccc2c(c1)OCCO2)Nc1ccccc1OCc1cc(=O)n2ccccc2n1	-	-	-	-
N#Cc1cccc(CN2CCC(c3nc(-c4ccc(C(F)(F)F)nc4)no3)CC2)c1	-	-	-	-
CC(C)(C)c1ccc(-c2nc3cc(C(F)(F)F)ccc3n3ccnc23)cc1	-	-	-	-
CCc1ccc(NC(=O)Cn2c(C)cc(=O)n3nc(C(F)(F)F)nc23)cc1	-	-	-	-
SMILES	USP7 inh	USP10 block	OTUD3 block	UCHL1 block
Cc1ccc(NC(=O)Nc2ccc(C)n(CC(=O)Nc3cccc(C)c3)c2=O)cc1	31	53	-	-
O=C(NC1CCCc2ccccc21)c1ccc(-c2ccccc2)cc1 (stereo not given)	-	-	-	-
COc1ccc(N(CC(=O)N/N=C(\C)c2cccc(NC(=O)c3cccc(Cl)c3)c2)S(=O)(=O)c2ccc(C)cc2)cc1OC	-	-	-	-
CCc1nnc(-c2ccc3ccn(CC(=O)N4CCN(c5ccccn5)CC4)c3c2)o1	-	33	83	-
Cc1nn2c(nc(NC3CCCc4ccccc43)c3ccccc32)c1Cl (stereo not given)	-	-	-	-
O=c1[nH]c(C2CCN(S(=O)(=O)c3ccc(S(=O)(=O)NC4CCCCC4)cc3)CC2)nc2c1nnn2Cc1c(Cl)cccc1Cl	-	42	-	-
Cc1ccc(S(=O)(=O)NCc2ccc(C(=O)NCCc3ccc(S(N)(=O)=O)cc3)cc2)cc1	-	49	77	-
Cc1ccc(NC(=O)COc2ccccc2C#N)cc1	-	-	-	-
Cc1cccc(OCC(=O)Nc2ccc3c(c2)NC(=O)CO3)c1	-	-	-	-
CCCCCCCCCCCCCCCc1cc(O)cc(O)c1	-	30	-	-
O=C(c1cc2ccccc2o1)N1CC=C(c2ccccc2)CC1	-	-	32	-
CC(C)c1cc(NCc2ccco2)n2nc(-c3cccnc3)nc2n1	-	-	-	-
CCCN1CCc2c(sc(NC(=O)CSc3ccccc3)c2C(N)=O)C1	-	-	-	-
Cc1ccc(Cn2nnc3c(=O)[nH]c(C4CCN(S(=O)(=O)c5ccc(S(=O)(=O)NC6CCCCC6)cc5)CC4)nc32)cc1	-	-	-	-
O=C(NCc1ccco1)c1ccc(Cn2c(SCc3ccccc3)nc3ccncc32)cc1	59	-	75	-
O=C(c1cc2ccccc2o1)N1CCc2sccc2C1c1ccccc1 (stereo not given)	-	-	-	-
Cc1nc(CN2CCOC(Cn3cccn3)C2)oc1C (stereo not given)	-	-	-	-
O=C(COc1nc2ccccc2nc1N1CCOCC1)Nc1cccc(S(=O)(=O)N2CCCCC2)c1	-	-	47	-
COc1cccc(NC(=O)C2Cn3ccnc3C3(CCN(C(C)=O)CC3)O2)c1 (stereo not given)	-	-	32	-
Cc1ccc(NC(=O)COc2ccccc2/C=C2/NC(=O)N(Cc3ccc(F)cc3)C2=O)cc1	-	36	-	-
Cc1cccc(NC(=O)Nc2ccc(C)n(CC(=O)Nc3ccc(C)c(C)c3)c2=O)c1	-	42	-	-
N#Cc1ccc(C(=O)N2C[C@H](OCc3ccccn3)[C@H]3COC[C@H]32)cc1	-	-	-	-
COc1cc(NC(=O)c2ccc3c(c2)OCO3)ccc1-c1cc2ccccc2oc1=O	-	-	55	-
CC1CCN(C(=O)c2ccc(CSc3nc4ccncc4n3Cc3ccccc3)cc2)CC1	-	-	-	-
O=C(Nc1ccc(F)cc1)Nc1ccccc1OCc1cc(=O)n2ccccc2n1	-	-	33	-
CC(C)CC/C=C/C=C/CC/C=C/C=C/CC(C)C(O)C(O)C(O)C(O)C(O)C1OC(=O)C(O)C1O (stereo not given)	-	-	-	-
O=C(COc1ccc(C2CCCCC2)cc1)Nc1ccc(-c2nn3cnnc3s2)cc1	-	35	46	-
CCC(=O)Nc1nc2cc(NC(=O)Nc3ccc(C)cc3)ccc2s1	-	30	-	-
Cc1ncc(CNS(=O)(=O)c2ccccc2)c(C2CCCN2C)n1 (stereo not given)	-	-	-	-

Screening data deposited in PubChem by Buhrlage Lab, Dana-Farber Cancer Institute and Novartis Institutes for BioMedical Research (Cambridge, Mass).
